High-throughput results (PubChem)
In the library only some 1.3% were active in any assay of this set; here they are far more common.
LRH-1 inv ag – suppresses constitutive activity of human LRH-1 | O00482 | HEK293T StAR-luciferase reporter, LRH-1 transfected, 24 h | inhibition, % at 3.6 µM | 0.13% of 360,000 active;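 active = inhibition above the mean inhibition of all tested compounds plus 3 SD, cut at about 73% in these data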
NCOA1 inh – inhibits human SRC1 coactivator | inhibition, % at 3.6 µM | 0.12% of 360,000 active | HEK293 GAL4-SRC1 luciferase reporter, luminescence | AID 588354;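 active = inhibition above the campaign mean plus 3 SD, with each screening campaign given its own cutoff, cut at about 60% in these data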
Target sequence (Q15788 whole entry, looked up, the tested form may be a part): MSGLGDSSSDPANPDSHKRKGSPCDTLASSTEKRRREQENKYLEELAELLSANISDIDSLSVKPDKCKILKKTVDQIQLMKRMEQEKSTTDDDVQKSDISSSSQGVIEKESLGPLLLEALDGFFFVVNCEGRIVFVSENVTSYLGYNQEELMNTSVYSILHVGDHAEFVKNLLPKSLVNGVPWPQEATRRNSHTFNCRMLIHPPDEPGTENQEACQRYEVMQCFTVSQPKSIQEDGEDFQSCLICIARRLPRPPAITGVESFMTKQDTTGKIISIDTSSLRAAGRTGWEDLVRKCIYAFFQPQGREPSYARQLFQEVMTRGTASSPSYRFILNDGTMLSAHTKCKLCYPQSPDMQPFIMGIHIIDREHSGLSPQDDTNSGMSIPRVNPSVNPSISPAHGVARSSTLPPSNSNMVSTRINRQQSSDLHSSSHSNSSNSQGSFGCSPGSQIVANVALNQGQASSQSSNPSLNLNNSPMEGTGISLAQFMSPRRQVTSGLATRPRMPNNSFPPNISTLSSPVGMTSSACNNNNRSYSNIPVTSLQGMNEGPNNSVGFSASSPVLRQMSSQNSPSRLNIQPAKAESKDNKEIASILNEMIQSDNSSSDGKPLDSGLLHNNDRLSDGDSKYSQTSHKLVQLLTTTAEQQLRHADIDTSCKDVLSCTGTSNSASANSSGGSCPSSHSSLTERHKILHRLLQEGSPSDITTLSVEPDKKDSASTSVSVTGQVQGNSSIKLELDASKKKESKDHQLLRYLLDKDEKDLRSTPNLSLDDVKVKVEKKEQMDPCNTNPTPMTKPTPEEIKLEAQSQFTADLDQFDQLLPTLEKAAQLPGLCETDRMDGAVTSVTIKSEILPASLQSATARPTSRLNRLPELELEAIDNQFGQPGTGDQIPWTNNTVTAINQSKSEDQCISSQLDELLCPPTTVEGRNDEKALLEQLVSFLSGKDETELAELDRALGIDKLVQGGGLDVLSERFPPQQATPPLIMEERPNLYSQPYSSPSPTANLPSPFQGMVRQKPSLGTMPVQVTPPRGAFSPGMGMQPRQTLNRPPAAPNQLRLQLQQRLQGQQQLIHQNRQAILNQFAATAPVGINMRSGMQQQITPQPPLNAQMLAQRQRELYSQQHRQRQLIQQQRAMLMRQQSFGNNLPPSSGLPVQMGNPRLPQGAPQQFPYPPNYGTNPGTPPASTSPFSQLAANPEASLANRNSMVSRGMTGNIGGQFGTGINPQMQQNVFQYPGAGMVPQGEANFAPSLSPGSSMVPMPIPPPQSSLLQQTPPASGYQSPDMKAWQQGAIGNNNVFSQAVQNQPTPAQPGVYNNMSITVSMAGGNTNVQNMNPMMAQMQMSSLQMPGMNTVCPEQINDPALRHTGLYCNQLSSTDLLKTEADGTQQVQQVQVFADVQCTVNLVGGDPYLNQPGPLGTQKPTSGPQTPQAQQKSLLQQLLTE
NCOA3 inh – human NCOA3 inhibition. HEK293 GAL4-SRC3 luciferase reporter, luminescence. Q9Y6Q9. inhibition, % at 3.6 µM. 0.17% of 360,000 active;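 active = inhibition above a per-campaign cutoff, the mean of all compounds plus 3 SD, cut at about 60% in these data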;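 note: higher means less SRC3-driven luciferase light from the GAL4 reporter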
Gli-Sufu block – Gli-Sufu pathway antagonism; 0.74% of 340,000 active; Sufu-KO-LIGHT fibroblasts, Gli luciferase reporter luminescence; inhibition, % at 5 µM; AID 588413;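 active = inhibition above about 55%, limit read from the data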
COUP-TFII inh – NR2F2 (human) inhibition, primary screen; P24468; HEK293T NGFI-A luciferase reporter, luminescence; inhibition, % at 8.6 µM; 0.7% of 370,000 active;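 active = inhibition above a per-plate cutoff, mean inhibition of test wells between control levels plus 3 SD, cut at about 38% in these data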;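 note: cells cotransfected with COUP-TFII expression vector driving the NGFI-A reporter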
SRC2 inh – human SRC2 (NCOA2) inhibition | Q15596 | HEK293 GAL4-SRC2 luciferase reporter, luminescence | inhibition, % at 9 µM | 0.17% of 370,000 active | AID 651957;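 active = inhibition above the mean inhibition of all tested compounds plus 3 SD, set per campaign, cut at about 52% in these data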
VP16 Luc counter – counter-screen for COUP-TFII antagonists: inhibitors of VP16; shares compounds with COUP-TFII inh; HEK293 Gal4-VP16 luciferase reporter, luminescence; inhibition, % at 8.5 µM; 25% of 2,500 active; AID 687007; in the data active = inhibition above about 13%
COUP-TFII conf – COUP-TFII (NR2F2) inhibition, confirmation assay; shares compounds with COUP-TFII inh; HEK293 NGFI-A luciferase reporter, luminescence; inhibition, % at 8.5 µM; 45% of 2,500 active; AID 687008;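 active = mean inhibition over three repeats above a set limit taken from the earlier primary screen, cut at about 38% in these data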
Each line names hits and unclear results; the compound was inactive in the other large screens (follow-up assays come after a bar, where shown); ! = not active in a repeat.

CCOc1ccc(CN2CCN(C(=O)c3cccc4ccccc34)CC2)cc1	COUP-TFII inh 59.2 | VP16 Luc counter inactive | COUP-TFII conf inactive
COc1ccc(C(=O)N2CCCCC2c2cc(C(=O)Nc3cccc(C#N)c3)no2)cc1 (stereo not drawn)	none (no result: Gli-Sufu block)
Cc1cc(=O)n(-c2ccc(O)cc2)[nH]1	COUP-TFII inh 42 | VP16 Luc counter inactive | COUP-TFII conf inactive
CN1c2ccccc2C(C)(C)[C@]12C=Cc1cc(O)ccc1O2	COUP-TFII inh 43 | VP16 Luc counter inactive | COUP-TFII conf inactive
CCNC(=O)C1(C)CCN(Cc2ccccc2C#N)C1 (stereo not drawn)	none (no result: Gli-Sufu block)
Cc1ccc(C)c(NC(=O)CC2Oc3ccccc3NC2=O)c1 (stereo not drawn)	none
COc1ccc(OCCNC(=O)c2ccc3nc(C)c(N(C)C(=O)CCc4ccccc4)n3c2)cc1	COUP-TFII inh 85 (no result: Gli-Sufu block) | VP16 Luc counter inactive | COUP-TFII conf inactive
COc1ccccc1-n1c(-c2ccccc2)c[nH]c1=S	none
COc1cc(NC(=O)c2cnc(N)o2)cc(C(=O)Nc2cccc(C(F)(F)F)c2)c1	COUP-TFII inh 66.1! | VP16 Luc counter inactive | COUP-TFII conf inactive
C[C@H](O)[C@@H]1C(=O)N2CCc3c([nH]c4c(-c5ccccc5)cccc34)[C@@H]2C[C@@H]1N(C)C(=O)Nc1cccc2ccccc12	none (no result: LRH-1 inv ag, NCOA1 inh, NCOA3 inh, Gli-Sufu block)
O=C(CCc1ccc(S(=O)(=O)NCCc2ccccc2)cc1)N1CCN(Cc2ccc3c(c2)OCO3)CC1	COUP-TFII inh 55.0 (no result: Gli-Sufu block) | VP16 Luc counter inactive | COUP-TFII conf inactive
